A1 inh – caspase 3/7 activation in MEF A1-2A-BIM cells, primary screen, A1 inhibitor project, cell-based, luminescence, HTS; Caspase-Glo 3/7 luminescence, 3 h; percent of clofoctol response, vehicle zero; caspase activation, % (no concentration beside the values); 0.066% of 330,000 active; AID 2462, 2010;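 active means over half of replicate activation scores above 10%, or exactly half above 10 with the replicate mean above 10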
AHR activator – AHR activators, primary screen, cell-based, luminescence, luciferase reporter, human; AID 2796, 2010; 2.5% of 320,000 active; activation, % at 5 µM; Aryl hydrocarbon receptor (Homo sapiens), P35869; AHR-responsive luciferase reporter cells; in the data active means activation above about 47%
Target sequence (P35869 whole entry, looked up): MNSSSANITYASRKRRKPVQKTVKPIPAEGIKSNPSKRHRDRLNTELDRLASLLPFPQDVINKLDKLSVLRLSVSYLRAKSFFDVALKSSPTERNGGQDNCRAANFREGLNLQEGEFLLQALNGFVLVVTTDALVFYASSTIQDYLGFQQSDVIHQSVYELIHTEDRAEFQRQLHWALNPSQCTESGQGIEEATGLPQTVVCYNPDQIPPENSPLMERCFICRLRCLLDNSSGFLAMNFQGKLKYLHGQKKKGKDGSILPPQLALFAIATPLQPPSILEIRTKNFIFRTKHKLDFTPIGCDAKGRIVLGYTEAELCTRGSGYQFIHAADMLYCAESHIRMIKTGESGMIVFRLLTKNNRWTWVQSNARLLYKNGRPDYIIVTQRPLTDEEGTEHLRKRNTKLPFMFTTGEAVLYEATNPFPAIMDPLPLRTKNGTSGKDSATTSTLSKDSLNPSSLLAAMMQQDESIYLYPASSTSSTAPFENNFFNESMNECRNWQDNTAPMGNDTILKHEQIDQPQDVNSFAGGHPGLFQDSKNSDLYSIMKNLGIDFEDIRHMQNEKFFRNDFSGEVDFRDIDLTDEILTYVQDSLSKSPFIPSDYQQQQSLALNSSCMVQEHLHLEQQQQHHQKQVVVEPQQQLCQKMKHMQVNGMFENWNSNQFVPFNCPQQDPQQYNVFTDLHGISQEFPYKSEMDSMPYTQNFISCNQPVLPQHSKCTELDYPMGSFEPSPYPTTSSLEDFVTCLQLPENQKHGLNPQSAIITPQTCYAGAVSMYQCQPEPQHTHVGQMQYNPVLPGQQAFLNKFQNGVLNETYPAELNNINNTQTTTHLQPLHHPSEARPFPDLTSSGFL
SUMO Mot1 rescue – yeast Mot1-301 growth rescue at high temperature, primary screen, SUMOylation pathway inhibitor project, S. cerevisiae, ATP luminescence, 38.5C; growth rescue, % at 18.8 µM; S. cerevisiae Mot1-301 growth rescue; percent above DMSO median, 100 means doubled; AID 2716, 2010; 1% of 320,000 active;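 active means every valid replicate shows activation above 250% relative to neutral control wells; inactive means the rest, any valid replicate at or below 250%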
Efflux pump mplx – inhibitors of Candida efflux pumps in yeast, primary screen, S. cerevisiae, Nile Red, multiplex; inhibition, % at 10 µM; S. cerevisiae Candida pump triplex; 0.44% of 330,000 active;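 active means plate passing quality check with inhibition over a set limit, or well fluorescence over plate mean plus 4 SD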;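 further: Nile Red retained in pooled yeast measured as flow cytometry median fluorescence; higher means more Nile Red kept so more efflux inhibition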
ALR inh – inhibitors of human ALR sulfhydryl oxidase, primary screen, biochemical, H2O2 detection, HRP-luminol luminescence, single point | purified ALR, DTT oxidation | inhibition, % (test concentration not listed) | 3.8% of 290,000 active | AID 485317, 2010;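 active means mean replicate inhibition above about 79%, with every replicate also reaching it, limit read from the data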
VLA-4 inh – inhibition in human VLA-4 binding assay, primary screen, VLA-4 allosteric modulator project, MLPCN library, flow cytometry, VLA-4 expressing cells; Integrin alpha-4 (Homo sapiens), P13612; ligand binding flow cytometry; inhibition, % (about 7 µM as worked out from the volumes in the protocol); 0.2% of 330,000 active; AID 2557, 2010; in the data active means inhibition above about 50%
Hits are given with their value; i = inactive; nt = no result shown. A selection: hits, their analogues and other compounds. The true share with any hit is near 7.2%.

SMILES	A1 inh	AHR activator	SUMO Mot1 rescue	Efflux pump mplx	ALR inh	VLA-4 inh
C=CC1=C2C=C(C3CC3)N(CCCN(CC)CC)C=C2C(=O)C(C)(OC(=O)c2ccco2)C1=O (centres undefined)	i	i	i	i	i	i
O=C(CSc1ncccn1)Nc1ncc(C(F)(F)F)cc1Cl	i	i	i	i	i	i
Cc1cc2n(n1)C(c1ccc3c(c1)OCO3)Nc1c(C)cccc1-2 (centres undefined)	i	i	i	i	98.1	i
CC(=O)Nc1ccc(NC(=O)C2CC(=O)N(C(C)C)C2)cc1 (centres undefined)	i	i	i	i	nt	i
COCCNC(=O)c1cc2c(-c3ccc(Cl)cc3)nn(C)c2s1	i	59	i	i	92	i
COc1ccc(/C=N/Nc2nc3ccccc3[nH]2)c(OC)c1OC	i	51	i	i	98	i
O=C(/C=C/c1ccccc1)NNC(=O)c1cccc(Cl)c1	i	i	i	i	i	i
Cc1cccc(NC(=O)CSc2nc(NS(=O)(=O)c3ccccc3)cc(=O)[nH]2)c1	i	i	i	i	99	i
O=C(N/N=C1\C/C(=N\NC(=O)c2ccncc2)c2ccccc21)c1ccncc1	i	56	nt	i	i	i
COC(=O)c1ccc(NC(=O)CSc2nnc(-c3cccnc3)o2)cc1	i	i	i	i	99.3	i
COCCNC(=O)/C(C#N)=C/c1ccc(N2CCOCC2)o1	i	i	i	i	nt	i
O=C(COC(=O)c1ccc(Cl)c(S(=O)(=O)N2CCN(c3ccc(F)cc3)CC2)c1)Nc1cccc(Cl)c1	i	i	i	i	nt	i
Cc1ccccc1C(=O)NC1CCN(CC(=O)N2CCCCC2C)CC1 (centres undefined)	i	i	i	i	i	i
CC1=NN(C(=O)COc2ccc(C)c(C)c2)C(O)(c2ccccc2)C1 (centres undefined)	i	i	i	i	nt	i
O=C(Nc1ccccc1)c1ccc2ccccc2n1	i	i	i	i	i	i
O=C(NCc1ccccc1)c1csc(-c2cccnc2)n1	i	67	i	i	i	i
O=C(O)c1ccc(N/N=C/c2cc3c(cc2[N+](=O)[O-])OCO3)cc1	i	i	i	i	nt	i
CSc1nnc2c3ccccc3n(CCc3ccccc3)c2n1	i	i	nt	i	i	i
Cc1cccc(NC(=O)c2ccc(C(=O)c3ccccc3)cc2)n1	i	i	i	i	nt	i
O=C(COC(=O)/C=C/c1ccccc1Cl)NCCc1ccc(Cl)cc1Cl	i	i	i	i	i	i
C/C(=N\NC(=O)c1cc(C2CC2)nc2ccccc12)c1ccc(C)s1	i	50.6	i	i	i	i
CCNC(=O)c1sc(=S)n(CC)c1N	i	i	i	i	99	i
COc1cc(/C=N/NC(=O)CNc2n[nH]c(=O)[nH]c2=O)ccc1O	i	i	i	i	98	i
Cc1cc(C2(c3ccc(O)c(C)c3)OC(=O)c3ccccc32)ccc1O	i	i	i	i	77.3	i
O=C(/C=C/c1ccccc1)C1=C(O)C(=O)N(CCO)C1c1ccc2c(c1)OCO2 (centres undefined)	i	i	i	i	i	i
SMILES	A1 inh	AHR activator	SUMO Mot1 rescue	Efflux pump mplx	ALR inh	VLA-4 inh
C#CCSc1nc(-c2ccccc2)cc(C(F)(F)F)c1C#N	i	64	i	i	i	i
CCOC(=O)c1ccc(NC(=O)CSC2=NC(=O)C(CC)C(=O)N2)cc1 (centres undefined)	i	i	i	i	99	i
c1cc2c(cc1Cn1cnnn1)OCO2	i	i	i	i	i	i
Cc1nn(C)cc1C(C(=O)NC1CCCCC1)N(C(=O)Cn1nnc2ccccc21)c1ccc(F)cc1 (centres undefined)	i	i	i	i	i	i
Cc1ccc(N2C(=O)CSC2c2cccs2)cc1 (centres undefined)	i	i	i	i	99	i
Cc1cccc(C)c1NC(=O)C(=O)NCCCN1CCOCC1	i	i	i	i	i	i
Cn1nccc1C(=O)NC(=S)Nc1cc(Cl)cc(Cl)c1	i	i	334	i	i	i
O=C(Nc1nnc(-c2ccco2)o1)c1cccc(Cl)c1	i	i	i	i	96	i
Cc1ccc2sc(NNC(=O)C3=COCCO3)nc2c1C	i	i	i	i	99	i
c1ccc(Nc2cccc3c(Nc4ccccc4)cccc23)cc1	i	i	i	i	nt	i
O=C(NC1CCCCC1)N1CCN(c2ccc(Cl)cc2)CC1	i	i	i	i	99.0	i
NC(=S)N/N=C/c1c[nH]c2ccc(OCc3ccccc3)cc12	i	71	i	i	99	i
CCn1c(SCC(=O)Nc2ccc3c(c2)OCCO3)nnc1-c1cccnc1	i	i	i	i	i	i
Cc1nn(-c2ccc(Cl)cc2)c(=O)c2ccccc12	i	54	nt	i	i	i
Cc1cc(C)cc(OCc2ccc(C(=O)NN)o2)c1	i	78.9	i	i	i	i
CCCCn1c(NC(=S)Nc2ccccc2)nc2ccccc21	i	66	i	i	i	i
Cc1cc(C)c(NC(=O)COC(=O)Cc2ccsc2)c(C)c1	i	i	i	i	i	i
COc1ccc(-c2csc(N)n2)cc1F	i	i	i	i	96	i
CC(=O)Nc1sc(N/N=C\c2ccc(O)cc2)nc1-c1cccs1	i	i	i	i	91	i
O=C(CCl)NCc1c(Cl)cccc1-n1cccc1	i	i	i	i	96	i
C=CCNC(=O)c1onc(CS(=O)(=O)c2cc(C)cc(C)c2)c1C(=O)NCC=C	i	i	i	i	i	i
N/N=C/C(=N\Nc1ccc(Cl)cc1)C(=O)c1ccncc1	i	i	i	i	i	i
O=C1C(c2c(O)[nH]c3ccccc23)=Nc2ccccc21	i	60	i	i	i	i
CC1CCCN(c2nc(NCc3ccco3)nc(N)c2[N+](=O)[O-])C1 (centres undefined)	i	i	i	i	i	i
CCOC(=O)c1ccc(NC(=O)COc2ccc(CNCCO)cc2OCC)cc1	i	i	i	i	nt	i
O=C(COc1ccccc1[N+](=O)[O-])Nc1ccc(NC(=O)c2cc3ccccc3o2)cc1	7.5	i	i	i	i	i
O=C(OCC(=O)N1CCCCCC1)c1ccc[nH]c1=O	i	i	i	i	i	i
Cc1oc(-c2ccccc2Cl)nc1CS(=O)(=O)CC(=O)N1CCOCC1	i	i	i	i	98.1	i
N#C/C(=C\c1ccncc1)C(N)=O	i	i	i	i	i	i
